From the supplement of paper PMC10849652
The full data set covers some 7,900 targets. This sample favours those with a hit. About 0.6% of all pairs of compound and target were hits.

Legend:
Assay in all cases: log2 fold change, soluble protein after heating vs DMSO (PISA); higher = thermal stabilisation; K562 cells, 10 uM, 30 min; active = over 0.2 and 3.5 SD of the protein, either way, in both replicates (recomputed)
erlotinib = compound: C#Cc1cccc(Nc2ncnc3cc(OCCOC)c(OCCOC)cc23)c1 [erlotinib]
Summary of the method: (§1)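 Quantification of soluble protein used TMTpro 16plex LC-MS/MS, with channel sums equalised. Samples were the supernatant after 21,000xg for 90 min of pooled aliquots from K562 cells (2×10^6 cells/mL) treated with 10 μM compound for 30 min, heated for 3 min over 48°C-58°C, and extracted in PBS with 0.5% NP-40 at 4°C. Values, from duplicates, describe thermal stability against control samples on a log2 fold-change scale.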

[1] = compound: C/C(=N\NC(=O)C1=CC(=CC=C1)S(=O)(=O)N2CCOCC2)/C3=C(C=CC(=C3)Cl)O
Summary of the method: as §1

[2] = compound: C1=CC(=C(C=C1Cl)C2=NC3=NC=CN=C3C(=N2)NC4=CC=NC=C4)F
Summary of the method: as §1

[3] = compound: C1=CC(=CC=C1C2=NC3=C(N2)C=C(C=C3)C(=O)N)OC4=CC=C(C=C4)Cl
Summary of the method: as §1

[4] = compound: C1=CC2=C(C=CC(=C2)/C=C\3/C(=O)NC(=NCC4=CC=CS4)S3)N=C1
Summary of the method: as §1

[5] = compound: C1=CC2=NC=CN=C2C=C1/C=C/3\C(=O)NC(=O)S3
Summary of the method: as §1

[6] = compound: C1=CC=C(C=C1)C2=NC(=C(N2)C3=CC=NC=C3)C4=CC(=C(C=C4)Cl)O
Summary of the method: as §1

[7] = compound: C1=CC=C2C(=C1)C3=NNC4=CC=CC(=C43)C2=O
Summary of the method: as §1

[8] = compound: C1CCN(C1)C(=O)NC2=CC=CC(=C2)NC3=NC=C(C(=N3)NCCC4=CN=CN4)Br
Summary of the method: as §1

[9] = compound: C1CN(CCC1(CC2=CC=C(C=C2)Cl)N)C3=NC=NC4=C3C=CN4
Summary of the method: as §1

Measured: log2 fold change

ACAP2 (UniProt Q15057)
inactive: erlotinib -0.002 | [1] 0.054 | [2] 0.062 | [3] -0.05 | [4] 0.056 | [5] 0.037 | [6] -0.032 | [7] -0.012 | [8] -0.042 | [9] -0.013

ANAPC2 (UniProt Q9UJX6)
inactive: erlotinib -0.028 | [1] 0.064 | [2] -0.002 | [3] 0.018 | [4] 0.002 | [5] 0.144 | [6] -0.029 | [7] 0.022 | [8] -0.033 | [9] -0.022

ATP5IF1 (UniProt Q9UII2)
UniProt Q9UII2, sequence (Q9UII2 whole entry, looked up): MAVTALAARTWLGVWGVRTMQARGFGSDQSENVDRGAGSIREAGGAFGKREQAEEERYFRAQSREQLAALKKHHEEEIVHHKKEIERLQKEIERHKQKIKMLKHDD
inactive: erlotinib 0.001 | [1] -0.122 | [2] 0.032 | [3] -0.005 | [4] -0.104 | [5] 0.007 | [6] -0.051 | [7] 0.153 | [8] 0.053 | [9] 0.032

AFDN isoform 5 (UniProt P55196)
inactive: erlotinib -0.005 | [1] 0.101 | [2] 0.021 | [3] 0.01 | [4] -0.02 | [5] 0 | [6] 0.012 | [7] -0.005 | [8] -0.049 | [9] 0.038

ATR (UniProt Q13535)
inactive: erlotinib 0.014 | [1] -0.011 | [2] -0.039 | [3] 0.018 | [4] 0.02 | [5] 0.02 | [6] -0.017 | [7] 0.086 | [8] -0.029 | [9] 0.046

ACSF3 (UniProt Q4G176)
UniProt Q4G176, sequence (Q4G176 whole entry, looked up): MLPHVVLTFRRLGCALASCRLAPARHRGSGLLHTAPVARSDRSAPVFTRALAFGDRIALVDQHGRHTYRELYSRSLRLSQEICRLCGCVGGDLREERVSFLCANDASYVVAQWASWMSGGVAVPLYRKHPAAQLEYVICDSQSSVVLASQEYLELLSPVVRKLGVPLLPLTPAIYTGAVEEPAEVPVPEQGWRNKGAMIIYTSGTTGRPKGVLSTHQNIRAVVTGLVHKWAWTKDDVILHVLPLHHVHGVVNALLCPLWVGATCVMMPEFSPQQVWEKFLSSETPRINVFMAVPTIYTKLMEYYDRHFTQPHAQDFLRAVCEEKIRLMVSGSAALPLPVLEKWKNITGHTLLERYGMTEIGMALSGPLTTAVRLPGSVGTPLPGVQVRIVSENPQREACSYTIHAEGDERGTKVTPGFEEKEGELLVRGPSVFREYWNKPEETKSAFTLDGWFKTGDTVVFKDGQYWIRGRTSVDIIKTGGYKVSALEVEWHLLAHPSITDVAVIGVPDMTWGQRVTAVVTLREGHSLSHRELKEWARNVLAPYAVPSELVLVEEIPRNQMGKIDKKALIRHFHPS
inactive: erlotinib 0.07 | [1] -0.066 | [2] 0.057 | [3] -0.155 | [4] -0.104 | [5] 0.04 | [6] 0.028 | [7] 0.022 | [8] -0.001 | [9] -0.038

ARGLU1 (UniProt Q9NWB6)
inactive: erlotinib 0.016 | [1] 0.052 | [2] -0.183 | [3] 0.115 | [5] 0.014 | [6] -0.125 | [7] -0.235 | [8] -0.02 | [9] -0.232
active: [4] -0.38

ADD1 isoform 3 (UniProt P35611)
inactive: erlotinib 0.041 | [1] 0.018 | [2] -0.013 | [3] -0.022 | [4] 0.071 | [5] 0.004 | [6] -0.08 | [7] -0.018 | [8] -0.018 | [9] 0.023

ADAM15 (UniProt Q13444)
inactive: erlotinib 0.314 | [1] 0.154 | [2] 0.03 | [3] -0.223 | [4] 0.035 | [5] 0.068 | [6] 0.043 | [7] 0.08 | [8] -0.042 | [9] 0.013

ABHD16A (UniProt O95870)
UniProt O95870, sequence (O95870 whole entry, looked up): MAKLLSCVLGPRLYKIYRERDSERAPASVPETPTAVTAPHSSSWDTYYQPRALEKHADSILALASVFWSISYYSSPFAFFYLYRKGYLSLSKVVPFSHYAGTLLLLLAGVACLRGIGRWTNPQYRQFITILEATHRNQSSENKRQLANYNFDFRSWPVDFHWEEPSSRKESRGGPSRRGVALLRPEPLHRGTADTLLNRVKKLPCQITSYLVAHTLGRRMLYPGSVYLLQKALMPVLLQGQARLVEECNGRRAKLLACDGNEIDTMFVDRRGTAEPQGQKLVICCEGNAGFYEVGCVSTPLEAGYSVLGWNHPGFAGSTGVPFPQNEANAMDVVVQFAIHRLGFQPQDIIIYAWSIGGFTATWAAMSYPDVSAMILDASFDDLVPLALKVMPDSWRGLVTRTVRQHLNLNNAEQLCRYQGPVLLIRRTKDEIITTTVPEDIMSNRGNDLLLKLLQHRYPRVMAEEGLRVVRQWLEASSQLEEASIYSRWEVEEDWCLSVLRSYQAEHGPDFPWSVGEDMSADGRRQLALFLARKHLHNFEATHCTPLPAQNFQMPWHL
inactive: erlotinib -0.036 | [1] 0.02 | [2] -0.048 | [3] 0.161 | [4] 0.208 | [5] -0.094 | [6] 0.036 | [7] 0.009 | [8] -0.005 | [9] 0.023

AP2B1 isoform 2 (UniProt P63010)
UniProt P63010, sequence (P63010 whole entry, looked up): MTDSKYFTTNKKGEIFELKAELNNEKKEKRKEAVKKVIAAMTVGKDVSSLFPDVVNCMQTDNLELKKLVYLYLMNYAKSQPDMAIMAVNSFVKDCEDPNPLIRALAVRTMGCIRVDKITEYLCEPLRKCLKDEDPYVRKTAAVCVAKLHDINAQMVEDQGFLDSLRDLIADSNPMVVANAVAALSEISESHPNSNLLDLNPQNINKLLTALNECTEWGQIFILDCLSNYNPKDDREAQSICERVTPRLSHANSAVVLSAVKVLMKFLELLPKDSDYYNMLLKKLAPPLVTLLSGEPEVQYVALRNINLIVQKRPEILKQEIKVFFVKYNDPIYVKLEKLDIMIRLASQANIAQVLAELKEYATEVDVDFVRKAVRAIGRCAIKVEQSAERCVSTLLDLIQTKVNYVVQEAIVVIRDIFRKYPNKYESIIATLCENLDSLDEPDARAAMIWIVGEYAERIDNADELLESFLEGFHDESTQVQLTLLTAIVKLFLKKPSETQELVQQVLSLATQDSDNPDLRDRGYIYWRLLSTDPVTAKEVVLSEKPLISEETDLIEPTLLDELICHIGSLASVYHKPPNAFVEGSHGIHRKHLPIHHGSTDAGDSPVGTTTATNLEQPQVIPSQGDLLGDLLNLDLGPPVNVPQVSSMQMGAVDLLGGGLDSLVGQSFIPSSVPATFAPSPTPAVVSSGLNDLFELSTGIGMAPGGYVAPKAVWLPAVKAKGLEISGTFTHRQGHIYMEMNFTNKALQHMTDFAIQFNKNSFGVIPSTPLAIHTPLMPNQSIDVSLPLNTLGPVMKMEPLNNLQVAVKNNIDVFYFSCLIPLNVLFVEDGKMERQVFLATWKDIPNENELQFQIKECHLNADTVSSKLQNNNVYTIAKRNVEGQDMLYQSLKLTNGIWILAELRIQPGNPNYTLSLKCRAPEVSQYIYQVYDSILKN
inactive: erlotinib -0.021 | [1] 0.017 | [2] -0.01 | [3] 0.003 | [4] 0.004 | [5] -0.009 | [6] -0.004 | [7] -0.158 | [9] -0.003
active: [8] -0.225

AGRN (UniProt O00468)
UniProt O00468, sequence (O00468 whole entry, looked up): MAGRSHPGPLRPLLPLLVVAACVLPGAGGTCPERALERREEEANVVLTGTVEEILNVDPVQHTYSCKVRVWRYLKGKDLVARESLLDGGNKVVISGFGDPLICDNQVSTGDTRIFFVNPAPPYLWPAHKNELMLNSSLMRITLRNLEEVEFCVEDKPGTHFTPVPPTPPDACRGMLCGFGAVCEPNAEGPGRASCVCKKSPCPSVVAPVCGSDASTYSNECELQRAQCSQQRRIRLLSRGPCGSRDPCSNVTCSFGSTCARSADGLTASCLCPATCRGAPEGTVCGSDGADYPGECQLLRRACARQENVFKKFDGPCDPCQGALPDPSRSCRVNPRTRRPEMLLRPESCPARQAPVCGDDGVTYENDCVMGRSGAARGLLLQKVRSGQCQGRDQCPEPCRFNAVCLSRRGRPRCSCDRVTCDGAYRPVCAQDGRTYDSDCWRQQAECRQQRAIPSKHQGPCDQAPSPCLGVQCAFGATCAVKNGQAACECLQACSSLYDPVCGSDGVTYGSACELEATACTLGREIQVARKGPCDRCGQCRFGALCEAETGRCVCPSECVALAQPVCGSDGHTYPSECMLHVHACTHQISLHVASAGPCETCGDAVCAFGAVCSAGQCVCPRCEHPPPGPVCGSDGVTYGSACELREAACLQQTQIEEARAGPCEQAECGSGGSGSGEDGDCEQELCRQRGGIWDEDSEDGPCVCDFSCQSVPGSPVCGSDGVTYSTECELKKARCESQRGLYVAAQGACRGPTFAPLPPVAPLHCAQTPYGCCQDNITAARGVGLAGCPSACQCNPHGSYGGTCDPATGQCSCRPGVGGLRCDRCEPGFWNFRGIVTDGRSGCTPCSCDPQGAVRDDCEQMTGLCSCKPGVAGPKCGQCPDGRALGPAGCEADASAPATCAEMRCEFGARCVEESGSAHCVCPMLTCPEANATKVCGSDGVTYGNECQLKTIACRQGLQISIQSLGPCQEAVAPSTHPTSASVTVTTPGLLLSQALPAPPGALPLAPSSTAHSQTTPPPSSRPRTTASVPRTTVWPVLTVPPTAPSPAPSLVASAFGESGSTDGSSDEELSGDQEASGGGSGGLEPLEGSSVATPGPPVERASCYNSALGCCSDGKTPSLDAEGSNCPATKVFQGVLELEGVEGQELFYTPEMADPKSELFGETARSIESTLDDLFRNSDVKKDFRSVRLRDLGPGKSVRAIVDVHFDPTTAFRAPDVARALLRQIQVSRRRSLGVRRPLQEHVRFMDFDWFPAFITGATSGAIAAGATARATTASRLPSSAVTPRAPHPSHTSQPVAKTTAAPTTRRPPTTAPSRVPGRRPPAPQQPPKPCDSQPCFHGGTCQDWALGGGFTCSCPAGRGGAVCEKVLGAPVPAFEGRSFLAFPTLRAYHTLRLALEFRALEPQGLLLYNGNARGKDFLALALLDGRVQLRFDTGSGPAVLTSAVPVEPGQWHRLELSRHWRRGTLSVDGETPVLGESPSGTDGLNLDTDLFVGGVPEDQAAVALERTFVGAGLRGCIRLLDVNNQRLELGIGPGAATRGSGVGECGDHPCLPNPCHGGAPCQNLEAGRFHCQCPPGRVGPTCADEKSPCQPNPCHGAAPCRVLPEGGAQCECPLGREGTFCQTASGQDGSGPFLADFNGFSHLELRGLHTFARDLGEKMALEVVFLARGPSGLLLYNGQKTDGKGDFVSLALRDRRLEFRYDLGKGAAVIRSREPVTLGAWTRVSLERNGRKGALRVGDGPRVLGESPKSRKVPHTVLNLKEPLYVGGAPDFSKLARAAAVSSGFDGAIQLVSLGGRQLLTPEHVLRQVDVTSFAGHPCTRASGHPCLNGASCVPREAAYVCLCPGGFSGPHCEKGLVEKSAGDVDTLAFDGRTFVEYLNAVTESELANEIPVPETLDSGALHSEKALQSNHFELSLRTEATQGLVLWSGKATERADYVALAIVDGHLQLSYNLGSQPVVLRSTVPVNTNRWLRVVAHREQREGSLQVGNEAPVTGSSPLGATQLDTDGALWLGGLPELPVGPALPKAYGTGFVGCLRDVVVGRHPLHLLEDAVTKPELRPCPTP
active: [6] 0.366
inactive: erlotinib 0.064 | [1] -0.013 | [2] -0.039 | [3] -0.125 | [4] 0.071 | [5] -0.048 | [7] 0.024 | [8] -0.091 | [9] 0.05

ALG11 (UniProt Q2TAA5)
inactive: erlotinib -0.015 | [1] 0.042 | [2] 0.075 | [3] 0.013 | [4] 0.074 | [5] 0.054 | [6] 0.009 | [7] -0.048 | [8] -0.045 | [9] -0.014

AKAP8 (UniProt O43823)
inactive: erlotinib -0.056 | [1] 0.032 | [2] 0.074 | [3] 0.039 | [4] -0.028 | [5] -0.004 | [6] -0.039 | [7] -0.068 | [8] 0.015 | [9] 0.018

ATP13A2 (UniProt Q9NQ11)
inactive: erlotinib 0.047 | [1] 0.012 | [2] 0.011 | [3] 0.096 | [4] 0.024 | [5] 0.099 | [6] 0.01 | [7] -0.042 | [8] 0.035 | [9] 0.082

AAR2 (UniProt Q9Y312)
inactive: erlotinib 0.075 | [1] 0.089 | [2] -0.113 | [3] 0.057 | [4] 0.103 | [5] 0.049 | [6] -0.003 | [7] -0.137 | [8] -0.008 | [9] 0.043

ACIN1 (UniProt Q9UKV3)
inactive: erlotinib 0.116 | [1] -0.1 | [2] -0.033 | [3] 0.006 | [4] 0.051 | [5] 0.007 | [6] 0 | [7] -0.012 | [8] -0.041 | [9] -0.038

ALKBH5 (UniProt Q6P6C2)
active: [1] -0.637
inactive: erlotinib 0.176 | [2] -0.126 | [3] 0.139 | [4] 0.056 | [5] -0.067 | [6] 0.015 | [7] -0.032 | [8] -0.087 | [9] 0.113

ALDH9A1 isoform 3 (UniProt P49189)
UniProt P49189, sequence (P49189 whole entry, looked up): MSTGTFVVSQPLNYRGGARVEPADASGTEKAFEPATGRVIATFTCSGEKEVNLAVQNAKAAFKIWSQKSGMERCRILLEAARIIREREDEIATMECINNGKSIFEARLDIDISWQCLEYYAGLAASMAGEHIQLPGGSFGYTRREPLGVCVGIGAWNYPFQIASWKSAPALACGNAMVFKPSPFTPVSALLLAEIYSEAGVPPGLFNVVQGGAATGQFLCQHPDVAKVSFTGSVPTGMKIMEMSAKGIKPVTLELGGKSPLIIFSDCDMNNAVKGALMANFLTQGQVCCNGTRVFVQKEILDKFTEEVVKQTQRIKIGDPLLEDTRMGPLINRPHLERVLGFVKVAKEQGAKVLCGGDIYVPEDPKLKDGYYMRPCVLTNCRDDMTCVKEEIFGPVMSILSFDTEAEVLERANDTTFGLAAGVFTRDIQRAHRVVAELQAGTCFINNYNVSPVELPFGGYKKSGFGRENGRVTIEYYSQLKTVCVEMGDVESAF
inactive: erlotinib -0.025 | [1] 0.016 | [2] 0.043 | [3] 0.027 | [4] -0.004 | [5] 0.003 | [6] 0.037 | [7] -0.007 | [8] -0.018 | [9] 0.051

ACOX3 (UniProt O15254)
inactive: erlotinib 0.158 | [1] -0.157 | [2] -0.068 | [3] 0.007 | [4] -0.122 | [5] -0.026 | [7] 0.071 | [8] 0.153 | [9] 0.054

ATF1 (UniProt P18846)
inactive: erlotinib -0.058 | [1] 0.244 | [2] 0.129 | [3] -0.054 | [4] -0.221 | [5] 0.023 | [7] 0.039 | [8] -0.117 | [9] -0.024

BCAP29 isoform 2 (UniProt Q9UHQ4)
UniProt Q9UHQ4, sequence (Q9UHQ4 whole entry, looked up): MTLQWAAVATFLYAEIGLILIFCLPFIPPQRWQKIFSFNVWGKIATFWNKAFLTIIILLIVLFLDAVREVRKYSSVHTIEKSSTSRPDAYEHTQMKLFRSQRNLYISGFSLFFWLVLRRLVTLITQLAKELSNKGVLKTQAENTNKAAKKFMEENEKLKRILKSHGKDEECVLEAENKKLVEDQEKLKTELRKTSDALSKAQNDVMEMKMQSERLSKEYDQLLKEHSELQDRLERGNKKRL
inactive: erlotinib -0.02 | [1] 0.002 | [2] 0.077 | [3] 0.062 | [4] -0.026 | [5] 0.086 | [6] -0.034 | [7] 0.038 | [8] 0.062 | [9] -0.022

AP4S1 (UniProt Q9Y587)
active: [4] -0.456
inactive: erlotinib -0.014 | [1] -0.013 | [2] -0.015 | [3] 0.078 | [5] 0 | [7] -0.111

ATP13A3 (UniProt Q9H7F0)
inactive: erlotinib 0.043 | [1] -0.046 | [2] 0.05 | [3] 0.018 | [4] 0.016 | [5] 0.038 | [6] -0.006 | [7] -0.028 | [8] 0.017 | [9] 0.049

ARMC8 (UniProt Q8IUR7)
inactive: erlotinib -0.079 | [1] -0.029 | [2] -0.029 | [3] 0.027 | [4] -0.047 | [5] 0.013 | [6] 0.051 | [7] -0.005 | [8] -0.002 | [9] -0.027

APAF1 (UniProt O14727)
inactive: erlotinib 0.207 | [1] 0.066 | [2] -0.073 | [3] 0.141 | [4] 0.016 | [6] 0.037 | [7] 0.011

AP2S1 (UniProt P53680)
active: [7] -0.27 | [8] -0.354
inactive: erlotinib -0.1 | [1] 0.148 | [2] -0.056 | [3] -0.018 | [4] 0.052 | [5] 0.013 | [6] -0.011 | [9] -0.003

ACVR1 (UniProt Q04771)
inactive: erlotinib -0.101 | [1] -0.051 | [2] 0.021 | [3] 0.031 | [4] -0.021 | [7] 0.136 | [8] -0.326 | [9] 0.035

BRD8 isoform 2 (UniProt Q9H0E9)
inactive: erlotinib 0.157 | [1] 0.016 | [2] 0.029 | [3] 0.082 | [4] 0.035 | [5] 0.055 | [6] -0.152 | [7] -0.044 | [8] -0.027 | [9] 0.021

ACSM3 (UniProt Q53FZ2)
inactive: erlotinib 0.078 | [1] 0.01 | [2] 0.076 | [3] -0.235 | [4] 0.088 | [5] -0.009 | [6] -0.078 | [7] -0.072 | [8] 0.009 | [9] 0.01

ACP1 (UniProt P24666)
inactive: erlotinib 0.149 | [1] 0.06 | [2] 0.035 | [3] -0.066 | [4] 0.224 | [5] -0.059 | [7] 0.109 | [8] -0.001 | [9] -0.015
